Assay results reported in PubChem BioAssay (NCATS).
Records with an inconclusive call do not appear. The source made the active and inactive calls. Calls come from the whole dose curve; as a rule, active = well fitted curve in the direction sought with a large enough effect; inconclusive = small, poorly fitted or top-dose-only effect, or another doubt; inactive = no such curve, though single readings can be large; an effect the other way counts as inactive or inconclusive.

Key:
[1] = target: Cellular tumor antigen p53 (Homo sapiens) (UniProt P04637); experiment: Primary qHTS for small molecule compounds that upregulate eGFP-tagged delta133p53alpha (in N-terminal) cells. (AID 2060322); conditions: NCI-H358 eGFP-delta133p53alpha fluorescence, 24 h; activation: hits give high values;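 note: cells pre-induced with doxycycline then dosed without doxycycline; series mostly up to about 56 µM; 0% = DMSO vehicle and 100% = reference activator; nearly all actives have a fitted effect of over 75% in size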
Chain of Cellular tumor antigen p53 (Homo sapiens) (P04637 whole entry, looked up): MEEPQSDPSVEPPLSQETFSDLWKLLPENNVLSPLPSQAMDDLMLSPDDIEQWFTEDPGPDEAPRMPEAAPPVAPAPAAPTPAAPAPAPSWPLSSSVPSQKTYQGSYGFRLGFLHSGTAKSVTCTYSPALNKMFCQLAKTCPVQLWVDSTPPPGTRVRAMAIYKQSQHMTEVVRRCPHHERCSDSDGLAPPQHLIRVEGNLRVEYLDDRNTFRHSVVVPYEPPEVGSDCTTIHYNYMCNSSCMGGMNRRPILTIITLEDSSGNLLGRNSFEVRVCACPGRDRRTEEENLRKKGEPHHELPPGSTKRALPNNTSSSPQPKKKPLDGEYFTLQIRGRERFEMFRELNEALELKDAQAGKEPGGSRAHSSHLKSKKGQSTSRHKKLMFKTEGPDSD
How it was run: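 NCI-H358 cells pre-induced 24 h with 10 ng/ml doxycycline for eGFP-delta133p53alpha, plated dox-free and exposed 24 h at 37C to titrated compounds. Fixed, Hoechst-stained; gated GFP peak intensity by laser scanning cytometry, normalized to DMSO (0%) and 57.5 uM 5-azacytidine (100%).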

[2] = target: Aldehyde dehydrogenase, mitochondrial (Homo sapiens) (UniProt P05091); experiment: qHTS for Inhibitors of the Aldehyde Dehydrogenase Family (ALDH2) Primary screen (AID 2061308);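 note: plate controls were vehicle for no effect and reference inhibitor for full effect; nearly all actives have a fitted effect of over 55% in size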
[3] = target: Retinaldehyde dehydrogenase 3 (Homo sapiens) (UniProt P47895); experiment: qHTS for Inhibitors of the Aldehyde Dehydrogenase Family (ALDH1A3) Primary screen (AID 2061315);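 note: plate controls were DMSO vehicle for no effect and reference inhibitor for full effect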

CC(=O)OC1C(OC(=O)c2ccccc2)C2C(C)(C)CCC(OC(C)=O)C2(C)C23CCC(C)(C2)C(=O)CC13 (stereo not given)
inactive: activation [1] -14.5% | Potency [2] | Potency [3]

C=CC1(C)C=C2CCC3C(C)(C)C(O[C@@H]4O[C@@H](CO)[C@H](O)[C@H]4O)CCC3(C)C2CC1O[C@@H]1O[C@H](C)[C@H](O)[C@H](O)[C@H]1O (stereo not given in full)
inactive: activation [1] 0.763% | Potency [2] | Potency [3]

COC(=O)C[C@H]1[C@]2(C)C3=C(C)[C@H](c4ccoc4)C[C@H]3O[C@@H]2[C@H](O)C2[C@](C)(C(=O)OC)C=CC(=O)[C@@]21C (stereo not given in full)
inactive: activation [1] 2.29% | Potency [2] | Potency [3]

CO[C@@H]1CC(OC2CCC3(C)C(CCC45CCC(C6=CC(=O)OC6)C(C)(CCC43)C5=O)C2)O[C@H](C)[C@@H]1O[C@@H]1O[C@H](CO[C@@H]2O[C@H](CO)[C@@H](O)[C@H](O)[C@H]2O)[C@@H](O)[C@H](O)[C@H]1O (stereo not given in full)
inactive: activation [1] 1.53% | Potency [2] | Potency [3]

CC1=COC(OC2OC(CO)C(O)C(O)C2O)C2C(CO)CC(OC(=O)/C=C/c3ccc(O)cc3)C12 (stereo not given)
inactive: activation [1] -9.16% | Potency [2] | Potency [3]

COc1cc2c(cc1O)CC(O)(CO)C(CO)C2c1ccc(OC2OC(CO)C(O)C(O)C2O)c(OC)c1 (stereo not given)
inactive: activation [1] -31.3% | Potency [2] | Potency [3]

CC/C=C\[C@H](O)[C@H](O)C1=C(C)C(=O)[C@]2(O1)C(=O)N[C@@](OC)(C(=O)c1ccccc1)[C@@H]2O
inactive: activation [1] -6.87% | Potency [2] | Potency [3]

C=C1CC[C@H]2[C@@](C)(CCC[C@@]2(C)C(=O)O)[C@@H]1CCC(C)CCO (stereo not given in full)
inactive: activation [1] 9.16% | Potency [2] | Potency [3]

O=C(O)/C=C/c1ccc(O)c(O[C@@H]2O[C@H](CO)[C@@H](O)[C@H](O)[C@H]2O)c1
inactive: activation [1] 16% | Potency [2] | Potency [3]

COC1C=C(C)C(O)(CO)C2(C)CCCC(C)(C)C12 (stereo not given)
inactive: activation [1] 13% | Potency [2] | Potency [3]

COc1ccc([C@H]2Cc3cccc(O)c3C(=O)O2)cc1
inactive: activation [1] 3.05% | Potency [2] | Potency [3]

Cc1cc(N2CCN(C(=O)Oc3ccc(-c4ccccc4)cn3)CC2)c2ccccc2n1
inactive: activation [1] -10.3% | Potency [2] | Potency [3]

C[C@]12CC[C@@H]3c4ccc(O[C@@H]5O[C@H](C(=O)O)[C@@H](O)[C@H](O)[C@H]5O)cc4CC[C@H]3[C@@H]1CCC2=O
inactive: activation [1] -7% | Potency [2] | Potency [3]

CC1=CC2/C=C(\C)CCC3OC(C)(C)OC3CCC(=O)C23C(=O)NC(CC(C)C)C3C1C (stereo not given)
inactive: activation [1] -10.7% | Potency [2] | Potency [3]

CC(O)C1NC(=O)C2CCCN2C1=O (stereo not given)
inactive: activation [1] -25.2% | Potency [2] | Potency [3]

CC(=O)NC[C@H]1CN(c2ccc(N3CCN(C(=O)CO)CC3)c(F)c2)C(=O)O1
inactive: activation [1] 11.6% | Potency [2] | Potency [3]

O=C(OCC(O)CO[C@@H]1O[C@H](C(=O)O)[C@@H](O)[C@H](O)[C@H]1O)c1ccccc1 (stereo not given in full)
inactive: activation [1] -13% | Potency [2] | Potency [3]

CN1CCN(c2ccc(Nc3cc(-c4cccc(-n5ccc6cc(C7CC7)cc(F)c6c5=O)c4CO)cn(C)c3=O)nc2)CC1
inactive: activation [1] 2.68% | Potency [2] | Potency [3]

CC1(C)CCC2(C(=O)OC3OC(CO)C(O)C(O)C3O)CCC3(C)C(=CCC4C5(C)CCC(OC6OC(C(=O)O)C(OC7OC(CO)C(O)C(O)C7O)C(OC7OC(CO)C(O)C(O)C7O)C6O)C(C)(C)C5CCC43C)C2C1 (stereo not given)
inactive: activation [1] -5.34% | Potency [2] | Potency [3]

O=C(Nc1ccc(-c2ccncc2)cc1)N[C@H](CO)c1ccccc1
inactive: activation [1] -25.9% | Potency [2] | Potency [3]

C[C@H](O)C(O)(C(=O)OCc1ccccc1NC(=O)CCC(N)C(=O)O)[C@H](C)O (stereo not given in full)
inactive: activation [1] -24.4% | Potency [2] | Potency [3]

CC1CCC2(OC1)OC1CC3C4CC=C5CC(O)CC(O[C@@H]6OC[C@@H](O)[C@H](O)[C@H]6O)C5(C)C4CCC3(C)C1(O)C2C (stereo not given in full)
inactive: activation [1] 16.8% | Potency [2] | Potency [3]

Cc1cc(CS(=O)(=O)c2ccccc2)cc(OCc2ccc(CN3CCCC3CO)cc2)c1 (stereo not given)
inactive: activation [1] 8.93% | Potency [2] | Potency [3]

CN(C)CCn1cc(S(=O)(=O)c2cccc(F)c2)c2cccnc21
inactive: activation [1] -7.16% | Potency [2] | Potency [3]

CC(CCC1C(C(=O)O)=CC(=O)CC1(C)C)O[C@@H]1O[C@H](CO)[C@@H](O)[C@H](O)[C@H]1O (stereo not given in full)
inactive: activation [1] -11.5% | Potency [2] | Potency [3]
